AC50 and outcome data for 2 compounds are collected here from PubChem BioAssay (EPA / NIEHS).

Several values for one entry are separate records, joined by “and”; a condition that tells them apart may be missing. Equal entries are not always repeated. A structure can be active in one record and inactive in another. Activity calls are given as the source filed them. Rule for the calls: active = hit-call score of the fitted dose curve at least 0.9, where 1 is the maximum; inactive = score below 0.9.

Read-out in test [1]: Macrophage colony-stimulating factor (MCSF), CSF1 (gene 1435)
In words: BSK_hDFCGF_MCSF: BioMAP Diversity Plus: hDFCGF Assay for Macrophage colony-stimulating factor (MCSF) Biomarker Activity (AID 2283060). Conditions: primary human foreskin fibroblasts; actives raise or lower the signal. In outline: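 fibroblasts (human foreskin, primary), 24 h post-dose; M-CSF by ELISA; bidirectional fit, DMSO = baseline.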

Test [2] in a line: BSK_hDFCGF_SRB: Viability Assessment in the BioMAP Diversity Plus: hDFCGF Assay (AID 2283061).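 Note: cells exposed to compound for 24 h before the read.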 As to conditions: primary human foreskin fibroblasts. In outline:
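SRB-based viability read on primary human skin fibroblasts at 24 h: TCA fixation, 0.1% dye, 560 nm. Gain or loss of signal is fitted against the DMSO negative control.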

Read-out in test [3]: TIMP metallopeptidase inhibitor 1 (TIMP1), TIMP1 (gene 7076)
Nature of the test: BSK_hDFCGF_TIMP1: BioMAP Diversity Plus: hDFCGF Assay for TIMP metallopeptidase inhibitor 1 (TIMP1) Biomarker Activity (AID 2283062). Conditions: primary human foreskin fibroblasts; actives raise or lower the signal. Put shortly:
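Bidirectional curve fitting against DMSO baseline yielded this endpoint, based on ELISA detection of TIMP-1 in primary human foreskin fibroblasts exposed to compound for 24 h.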

Read-out in test [4]: Monokine induced gamma interferon (MIG), CXCL9 (gene 4283)
Nature of the test: BSK_hDFCGF_MIG: BioMAP Diversity Plus: hDFCGF Assay for Monokine induced gamma interferon (MIG) Biomarker Activity (AID 2283063). Conditions: primary human foreskin fibroblasts; actives raise or lower the signal. Put shortly:
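Endpoint derived by bidirectional fitting relative to DMSO; MIG quantified via ELISA in primary human foreskin fibroblasts harvested 24 h after dosing.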

Read-out in test [5]: Matrix Metallopeptidase 1 (MMP1), MMP1 (gene 4312)
Nature of the test: BSK_hDFCGF_MMP1: BioMAP Diversity Plus: hDFCGF Assay for Matrix Metallopeptidase 1 (MMP1) Biomarker Activity (AID 2283064). Conditions: primary human foreskin fibroblasts; actives raise or lower the signal. Put shortly: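 MMP1 levels quantified by ELISA 24 h after dosing human dermal fibroblast cultures, with parallel SRB total-protein staining for overt cytotoxicity. Data fitted in both directions against DMSO baseline.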

Read-out in test [6]: Vascular cell adhesion molecule 1 (VCAM1), VCAM1 (gene 7412)
Nature of the test: BSK_hDFCGF_VCAM1: BioMAP Diversity Plus: hDFCGF Assay for Vascular cell adhesion molecule 1 (VCAM1) Biomarker Activity (AID 2283065).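 Note: VCAM-1 protein level quantified by ELISA after 24 h chemical exposure.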 As to conditions: primary human foreskin fibroblasts; actives raise or lower the signal. In outline:
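Measured after 24 h chemical treatment of primary human skin fibroblasts, VCAM-1 was detected by ELISA and concentration-response analysed in both directions versus DMSO vehicle.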

Read-out in test [7]: Plasminogen activator inhibitor-1 (PAI1), SERPINE1 (gene 5054)
In words: BSK_hDFCGF_PAI1: BioMAP Diversity Plus: hDFCGF Assay for Plasminogen activator inhibitor-1 (PAI1) Biomarker Activity (AID 2283066). As to conditions: primary human foreskin fibroblasts; actives raise or lower the signal. Put shortly:
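PAI-1 levels in human dermal foreskin fibroblasts were quantified by ELISA 24 h after dosing, with gain or loss analysed against DMSO. Overt cytotoxicity was checked by sulforhodamine B total-protein staining in parallel cultures.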

Read-out in test [8]: Interferon-gamma inducible Protein 10 (IP10), CXCL10 (gene 3627)
In words: BSK_KF3CT_IP10: BioMAP Diversity Plus: KF3CT Assay for Interferon-gamma inducible Protein 10 (IP10) Biomarker Activity (AID 2283068). Conditions: primary human keratinocytes with fibroblasts; actives raise or lower the signal. In outline: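 ELISA read-out of IP-10 after 24 h chemical dosing of human skin primary co-culture (keratinocytes, foreskin fibroblasts). Gain or loss of signal relative to DMSO, bidirectional curve fit.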

The nature of test [9]: BSK_KF3CT_SRB: Viability Assessment in the BioMAP Diversity Plus: KF3CT Assay (AID 2283069).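 Note: read 24 h after compound addition.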 Conditions: primary human keratinocytes with fibroblasts. In outline: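 Cytotoxicity was gauged by SRB staining (0.1% SRB, 10% TCA fixation, 560 nm) of parallel cultures at 24 h. The cells were primary human skin keratinocytes co-cultured with fibroblasts, and activity was fitted in both directions against DMSO.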

Read-out in test [10]: Interleukin-1 alpha (IL1a), IL1A (gene 3552)
Nature of the test: BSK_KF3CT_IL1a: BioMAP Diversity Plus: KF3CT Assay for Interleukin-1 alpha (IL1a) Biomarker Activity (AID 2283070). As to conditions: primary human keratinocytes with fibroblasts; actives raise or lower the signal. In outline:
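IL-1a was detected by ELISA 24 h after chemical treatment of a co-culture of human skin keratinocytes and foreskin fibroblasts. Gain or loss of signal was fitted against the DMSO baseline.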

Read-out in test [11]: TIMP metallopeptidase inhibitor 2 (TIMP2), TIMP2 (gene 7077)
In words: BSK_KF3CT_TIMP2: BioMAP Diversity Plus: KF3CT Assay for TIMP metallopeptidase inhibitor 2 (TIMP2) Biomarker Activity (AID 2283071). As to conditions: primary human keratinocytes with fibroblasts; actives raise or lower the signal. Put shortly: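 TIMP-2 measured by ELISA at 24 h in human keratinocyte/fibroblast primary co-cultures exposed to chemicals. Both increases and decreases were fitted against DMSO. Parallel cultures were stained with SRB for total protein as an overt-cytotoxicity check.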

Read-out in test [12]: C-C motif chemokine 2 (Homo sapiens) (UniProt P13500)
Nature of the test: BSK_KF3CT_MCP1: BioMAP Diversity Plus: KF3CT Assay for Monocyte Chemoattractant Protein 1 (MCP1/CCL2) Biomarker Activity (AID 2283073). Conditions: primary human keratinocytes with fibroblasts; actives raise or lower the signal. Put shortly:
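Biomarker MCP-1 is measured by ELISA in primary human keratinocytes co-cultured with foreskin fibroblasts, 24 h after chemical treatment; DMSO serves as the negative control and activity baseline.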

Read-out in test [13]: Matrix Metallopeptidase 9 (MMP9), MMP9 (gene 4318)
Nature of the test: BSK_KF3CT_MMP9: BioMAP Diversity Plus: KF3CT Assay for Matrix Metallopeptidase 9 (MMP9) Biomarker Activity (AID 2283074).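 Note: MMP9 protein level quantified by ELISA in the co-culture.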 As to conditions: primary human keratinocytes with fibroblasts; actives raise or lower the signal. In outline:
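MMP-9 quantified by ELISA after 24 h chemical treatment of primary human skin keratinocyte/fibroblast co-cultures; gain or loss fitted against DMSO, with parallel SRB staining (0.1% SRB, 560 nm) for overt cytotoxicity.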

Read-out in test [14]: urokinase plasminogen activator (uPA), PLAU (gene 5328)
In words: BSK_KF3CT_uPA: BioMAP Diversity Plus: KF3CT Assay for urokinase plasminogen activator (uPA) Biomarker Activity (AID 2283075). As to conditions: primary human keratinocytes with fibroblasts; actives raise or lower the signal. In outline:
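ELISA read-out of uPA 24 h after dosing human skin keratinocytes co-cultured with foreskin fibroblasts. Signal change fitted both ways relative to DMSO; sulforhodamine B on parallel cultures marks overt cytotoxicity.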

Read-out in test [15]: CD40, CD40 (gene 958)
Nature of the test: BSK_LPS_CD40: BioMAP Diversity Plus: LPS Assay for CD40 Biomarker Activity (AID 2283076). Conditions: primary human HUVEC with PBMC; actives raise or lower the signal. In outline: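 Using a multiplexed primary human co-culture (umbilical vein endothelium plus PBMC), CD40 was read by ELISA 24 h after dosing, with cytotoxicity tracked by sulforhodamine B staining of parallel cultures and activity fitted bidirectionally versus DMSO.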

Read-out in test [16]: E-selectin (Homo sapiens) (UniProt P16581)
Nature of the test: BSK_LPS_Eselectin: BioMAP Diversity Plus: LPS Assay for Eselectin Biomarker Activity (AID 2283077). As to conditions: primary human HUVEC with PBMC; actives raise or lower the signal. In outline: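 Dose chemical onto LPS-driven HUVEC/PBMC co-culture; after 24 h, run ELISA for E-selectin; fit up- and down-going responses relative to DMSO control.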

Read-out in test [17]: Interleukin-8 (IL8), CXCL8 (gene 3576)
In words: BSK_LPS_IL8: BioMAP Diversity Plus: LPS Assay for Interleukin-8 (IL8) Biomarker Activity (AID 2283078). As to conditions: primary human HUVEC with PBMC; actives raise or lower the signal. Put shortly: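 In this LPS system, chemical-treated human umbilical vein endothelium/PBMC co-cultures were harvested at 24 h for IL-8 ELISA.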

A short description of test [18]: BSK_LPS_SRB: Viability Assessment in the BioMAP Diversity Plus: LPS Assay (AID 2283079).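 Note: total protein by sulforhodamine B absorbance as a cytotoxicity measure; measured one day after compound addition; fitted in both directions against DMSO so loss or gain of signal counts.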 As to conditions: primary human HUVEC with PBMC. In outline:
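Cytotoxicity endpoint in human endothelial–PBMC co-culture: 24 h exposure, then SRB (0.1%) staining, 560 nm read.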

Read-out in test [19]: Intercellular Adhesion Molecule 1 (ICAM1), ICAM1 (gene 3383)
Nature of the test: BSK_KF3CT_ICAM1: BioMAP Diversity Plus: KF3CT Assay for Intercellular Adhesion Molecule 1 (ICAM1) Biomarker Activity (AID 2283067). Conditions: primary human keratinocytes with fibroblasts; actives raise or lower the signal. Put shortly: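 Bidirectional curve fitting against a DMSO baseline was applied to ICAM-1 ELISA signal from primary human skin co-cultures harvested 24 h after treatment, with SRB staining of parallel wells for overt cytotoxicity.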

E-selectin (Homo sapiens), sequence (P16581 whole entry, looked up): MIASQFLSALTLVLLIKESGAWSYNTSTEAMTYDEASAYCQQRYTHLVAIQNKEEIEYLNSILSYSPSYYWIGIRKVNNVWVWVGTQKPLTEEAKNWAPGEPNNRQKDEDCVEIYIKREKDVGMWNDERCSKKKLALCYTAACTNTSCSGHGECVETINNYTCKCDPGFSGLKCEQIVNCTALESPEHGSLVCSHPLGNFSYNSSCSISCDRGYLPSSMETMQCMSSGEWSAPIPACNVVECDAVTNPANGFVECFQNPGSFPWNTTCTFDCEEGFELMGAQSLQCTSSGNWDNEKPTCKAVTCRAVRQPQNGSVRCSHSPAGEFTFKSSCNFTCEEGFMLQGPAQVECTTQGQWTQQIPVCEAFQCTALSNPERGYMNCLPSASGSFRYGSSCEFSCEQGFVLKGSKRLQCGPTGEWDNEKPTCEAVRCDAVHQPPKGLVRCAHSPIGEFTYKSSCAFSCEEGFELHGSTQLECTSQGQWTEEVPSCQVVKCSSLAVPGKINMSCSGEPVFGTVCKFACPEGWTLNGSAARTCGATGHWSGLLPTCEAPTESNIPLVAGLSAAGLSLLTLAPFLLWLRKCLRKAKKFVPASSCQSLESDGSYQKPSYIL

By AC50 is commonly meant the concentration at which the activity in the assay is half-maximal. Take `CCCCC(CC)COP(=O)(O)OCC(CC)CCCC` (stereo not given): the AC50 in test [1] is 33.9 µM (active) and 31.3 µM (active); in [2] it was 30.6 µM (active) and 29.9 µM (active); in test [3] it was 30.8 µM (active); in [4], 31.6 µM (active); in test [5], 12 µM (active) and 13.7 µM (active); in [6], 37.6 µM (active) and 32 µM (active). The AC50 is 27.5 µM (active) and 33.5 µM (active) in test [7]; 26.5 µM (active) and 27.2 µM (active) in test [8]; 25.5 µM (active) and 28.3 µM (active) in test [11]; 31.2 µM (active) and 20 µM (active) in [12]; 29.5 µM (active) and 36.8 µM (active) in [13]. Moreover, the outcome in test [3], in test [4], in [9], in test [10], in test [14] and in test [15] was inactive. Further, the result in test [16], in test [17] and in test [18] was inactive.

For `O=C(O)C(F)(F)C(F)(F)C(F)(F)C(F)(F)C(F)(F)C(F)(F)C(F)(F)C(F)(F)Cl`, the AC50 in test [1] is 30 µM (active) and 46.9 µM (active); in test [2], 47.7 µM (active) and 49.2 µM (active); in test [3], 30 µM (active); in [4], 21.4 µM (active) and 34.1 µM (active); in test [5], 1.31 µM (active) and 12.3 µM (active); in test [6], 46.8 µM (active) and 30 µM (active). Further, the AC50 in test [7] is 47.7 µM (active) and 46.5 µM (active); in test [19] it was 32 µM (active) and 25.1 µM (active); in [8], 45 µM (active) and 45.9 µM (active); in [9], 41.7 µM (active) and 49.7 µM (active); in test [10], 30 µM (active) and 20.5 µM (active); in test [11], 53.9 µM (active) and 52.6 µM (active). Also, the AC50 is 49.4 µM (active) and 55.1 µM (active) in test [12]; 37.5 µM (active) and 40.3 µM (active) in [13]; 30 µM (active) in test [16]; 5.95 µM (active) and 40.1 µM (active) in test [17]; 48.4 µM (active) and 47.2 µM (active) in test [18]. Besides, the outcome in test [3], in [15] and in test [16] was inactive.
